Measured values taken from ChEMBL document CHEMBL5724796, “Tm Shift (DSF) assay results for EUbOPEN Chemogenomics Library” (2024).

The compounds below were run against Mitogen-activated protein kinase 1 (Homo sapiens) (UniProt P28482). Details: Compound concentration 20.0 uM.
Chain of Mitogen-activated protein kinase 1 (Homo sapiens) (P28482 whole entry): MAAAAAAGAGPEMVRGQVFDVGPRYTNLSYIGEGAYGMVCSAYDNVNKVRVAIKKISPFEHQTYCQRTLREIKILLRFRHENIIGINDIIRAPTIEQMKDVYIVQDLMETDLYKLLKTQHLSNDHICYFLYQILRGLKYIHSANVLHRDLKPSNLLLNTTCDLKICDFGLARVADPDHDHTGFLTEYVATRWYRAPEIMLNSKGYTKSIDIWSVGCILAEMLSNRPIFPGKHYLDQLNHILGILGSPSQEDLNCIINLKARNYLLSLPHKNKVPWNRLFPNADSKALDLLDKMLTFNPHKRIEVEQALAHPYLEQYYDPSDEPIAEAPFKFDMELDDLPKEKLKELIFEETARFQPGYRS
With `COc1cc(Nc2ncc(F)c(Nc3ccc4c(n3)N(COP(=O)(O)O)C(=O)C(C)(C)O4)n2)cc(OC)c1OC` the ΔTm was -0.75 °C.
Compound `COC(=O)[C@H]1[C@H]2C[C@@H]3c4[nH]c5cc(OC)ccc5c4CCN3C[C@H]2C[C@@H](OC(=O)c2cc(OC)c(OC)c(OC)c2)[C@@H]1OC` has a ΔTm of 0.12 °C.
`O=C(CCCCCCNC(=O)c1cnc(N(c2ccccc2)c2ccccc2)nc1)NO` was tested, and the ΔTm was -0.28 °C.
Compound `CCC[C@@H]1CNCc2c1[nH]c(=O)c(C#N)c2N1CCC2(CC1)CC2` has a ΔTm of -0.21 °C.
`Cc1ccc(F)c2cc(C(=O)N[C@@H]3CCC[C@H](N4CC[C@H](N(C)S(C)(=O)=O)C4)C3)[nH]c12` gave a ΔTm of -0.53 °C.
With `NC(=O)c1cc(F)cc2c1C(=O)N(C1CCN(C3CCC(F)(F)CC3)CC1)C2` the ΔTm was 0.19 °C.
In the case of `CCCC[C@]1(CC)CS(=O)(=O)c2cc(CNC(CC(=O)O)CC(=O)O)c(OC)cc2[C@@H](c2ccccc2)N1`, the ΔTm is reported as 0.14 °C.
`C[C@@H](Oc1ccc(S(C)(=O)=O)cc1C(=O)N1C[C@@H]2C[C@]2(c2cc(C(F)(F)F)on2)C1)C(F)(F)F` gave a ΔTm of 0.07 °C.
`CCN(CC)C(=O)/C(C#N)=C/c1cc(O)c(O)c([N+](=O)[O-])c1` showed a ΔTm of 0.32 °C.
`Cc1cc(C)c(CNC(=O)c2cc(Cl)c3c(c2C)O[C@@](C)([C@H]2CC[C@H](N(C)C)CC2)O3)c(=O)[nH]1` showed a ΔTm of 0.07 °C.
For `O=C(CCCCCCC(=O)Nc1ccc([C@H]2O[C@@H](CSc3nc(-c4ccccc4)c(-c4ccccc4)o3)C[C@@H](c3ccc(CO)cc3)O2)cc1)NO`, the ΔTm was -12.5 °C.
`Cc1ncc(Cl)cc1NCc1ccc(C(=O)N[C@@H](CC2CCCC2)C(=O)NC2CC2)s1` was tested, and the ΔTm was -3.12 °C.
`COc1ccc(CC[C@H]2CCC[C@@H](CCc3ccc(OC)cc3)N2C[C@@H](O)CO)cc1` showed a ΔTm of 0.31 °C.
In the case of `C=C(C)[C@@H](CC=C(C)C)C[C@@]12C[C@@H](CC=C(C)C)C(C)(C)[C@@](CC=C(C)C)(C(=O)C(C(=O)c3ccc(O)c(O)c3)=C1O)C2=O`, the ΔTm is reported as -6.65 °C.
In the case of `CNC(=O)c1cc(Nc2ccnc(Nc3ccc(CCNC(=O)OC(C)(C)C)cc3)n2)n[nH]1`, the ΔTm is reported as -12.3 °C.
`O=C(c1cc(Cc2n[nH]c(=O)c3ccccc23)ccc1F)N1CC(CNC2CC2)C1` was tested, and the ΔTm was 0.06 °C.
For `CCCCOc1c(OC)cc(C(=O)NCC2(N(C)C)CCOCC2)cc1OC`, the ΔTm was 0.03 °C.
In the case of `Cn1c(=O)cc(N2CCC[C@@H](N)C2)n(Cc2cc(F)ccc2C#N)c1=O`, the ΔTm is reported as 0.52 °C.
`CCOCC1(COCC)CCC(c2n[nH]cc2CN(C)CCNC)CC1` gave a ΔTm of 0.33 °C.
Work on `CCCNC(=O)[C@H]1O[C@@H]1C(=O)N[C@H](C(=O)N1CCC[C@H]1C(=O)O)[C@@H](C)CC` yielded a ΔTm of -0.39 °C.
`CCS(=O)(=O)N1CC(CC#N)(n2cc(-c3ncnc4[nH]ccc34)cn2)C1` gave a ΔTm of 0.18 °C.
For `C[C@H]1CO[C@@H]2Cn3cc(C(=O)NCc4ccc(F)cc4F)c(=O)c(O)c3C(=O)N12`, the ΔTm was 0.4 °C.
In the case of `CN(C)CCCNC(=O)c1ccc(-c2cc(O)c3ncccc3c2)cc1`, the ΔTm is reported as 0.28 °C.
`COC[C@H](NC(=O)c1ccn(S(C)(=O)=O)c1)C(=O)Nc1nc(-c2cccc(-c3ccn(C)n3)c2)cs1` was tested, and the ΔTm was 0.35 °C.
`Cc1c(Nc2ccc(S(=O)(=O)N3CCN(C)CC3)cc2F)nc2ccc(-c3cnn(C4CC4)c3)cn2c1=O` showed a ΔTm of 0.06 °C.
Compound `COc1cc(C(=O)NCC2(N(C)C)CCCC2)cc(OC)c1OCc1ccccc1` has a ΔTm of 0.38 °C.
For `COc1ccc(-c2ccc(-c3cn(C(=O)N4CCCCC4c4ccccc4)nn3)cc2)cc1` (stereo not drawn), the ΔTm was -0.45 °C.
Work on `OC[C@H]1O[C@@H](c2ccc(Cl)c(Cc3ccc(O[C@H]4CCOC4)cc3)c2)[C@H](O)[C@@H](O)[C@@H]1O` yielded a ΔTm of 0.5 °C.
